Source: PubChem BioAssay (NCATS)
Inconclusive results are not listed. The source made the active and inactive calls. Calls follow the shape of the dose curve; as a rule, active = well fitted curve in the direction sought with a large enough effect; inconclusive = small, poorly fitted or top-dose-only effect, or another doubt; inactive = no such curve, though single readings can be large; an effect the other way counts as inactive or inconclusive.

How the values were obtained:
[1] = qHTS of pediatric cancer cell lines to identify multiple opportunities for drug repurposing: Primary screen for TC32 cells (AID 1347089); also: nearly all actives have a fitted effect of over 60% in size; also: potency is read from the fitted curve at half-maximal effect
In short: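 Luminescent ATP read-out (CellTiter-Glo) of metabolically active TC32 cells after 48 h exposure. Concentration-response curves came from 11-point (MIPE, 0.78 nM–46 µM) or 8-point (NPC, 0.59 nM–46 µM) primary titrations; follow-up used 11 points.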

[2] = qHTS of pediatric cancer cell lines to identify multiple opportunities for drug repurposing: Primary screen for DAOY cells (AID 1347090); also: nearly all actives have a fitted effect of over 55% in size; also: potency is read from the fitted curve at half-maximal effect
In short: (§1)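 Eight- or eleven-point concentration series, 48 h treatment at 37 degrees C in growth media; readout CellTiter-Glo luminescence. Potency and efficacy were taken from the concentration-response curves.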

[3] = qHTS of pediatric cancer cell lines to identify multiple opportunities for drug repurposing: Primary screen for SJ-GBM2 cells (AID 1347091); also: potency is read from the fitted curve at half-maximal effect
In short: as §1

[4] = qHTS of pediatric cancer cell lines to identify multiple opportunities for drug repurposing: Primary screen for SK-N-MC cells (AID 1347093); also: potency is read from the fitted curve at half-maximal effect
In short: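 Metabolically active cells were quantified by ATP-dependent luminescence (CellTiter-Glo, 15 min at room temperature) following 48 h treatment. Cells had been plated at 500-1,000 per well and settled for 5 h beforehand.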

[5] = qHTS of pediatric cancer cell lines to identify multiple opportunities for drug repurposing: Primary screen for BT-37 cells (AID 1347094); also: potency is read from the fitted curve at half-maximal effect
In short: (§2)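 Following a 5-hour attachment period, cells at 500-1,000/well received compounds and were cultured for 48 hours. CellTiter-Glo was added and luminescence read to estimate viable, metabolically active cells.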

[6] = qHTS of pediatric cancer cell lines to identify multiple opportunities for drug repurposing: Primary screen for NB-EBc1 cells (AID 1347095); also: potency is read from the fitted curve at half-maximal effect
In short: as §2

[7] = qHTS of pediatric cancer cell lines to identify multiple opportunities for drug repurposing: Primary screen for U-2 OS cells (AID 1347096); also: nearly all actives have a fitted effect of over 50% in size; also: potency is read from the fitted curve at half-maximal effect
In short: (§3)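 Cells (500-1,000/well) in growth media were settled 5 h at 37 degrees C, then given compounds for 48 h. Viability was read as CellTiter-Glo luminescence. Primary runs used MIPE at 11 points (0.78 nM-46 µM) and NPC at 8 points (0.59 nM-46 µM); follow-ups used 11 points.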

[8] = qHTS of pediatric cancer cell lines to identify multiple opportunities for drug repurposing: Primary screen for Saos-2 cells (AID 1347097); also: nearly all actives have a fitted effect of over 40% in size; also: potency is read from the fitted curve at half-maximal effect
In short: as §2

[9] = qHTS of pediatric cancer cell lines to identify multiple opportunities for drug repurposing: Primary screen for LAN-5 cells (AID 1347100); also: potency is read from the fitted curve at half-maximal effect
In short: as §3

[10] = qHTS of pediatric cancer cell lines to identify multiple opportunities for drug repurposing: Primary screen for BT-12 cells (AID 1347101); also: nearly all actives have a fitted effect of over 25% in size; also: potency is read from the fitted curve at half-maximal effect
In short: (§4)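 Cells (500-1,000/well) rested 5 h, then received compounds for 48 h; metabolically active cells were measured by CellTiter-Glo luminescence. Final concentrations spanned up to 46 µM (MIPE, 11-point) or 0.59 nM-46 µM (NPC, 8-point) in primary screens, 11-point in follow-ups.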

[11] = qHTS of pediatric cancer cell lines to identify multiple opportunities for drug repurposing: Primary screen for Rh18 cells (AID 1347102); also: nearly all actives have a fitted effect of over 65% in size; also: potency is read from the fitted curve at half-maximal effect
In short: as §3

[12] = qHTS of pediatric cancer cell lines to identify multiple opportunities for drug repurposing: Primary screen for OHS-50 cells (AID 1347103); also: nearly all actives have a fitted effect of over 40% in size; also: potency is read from the fitted curve at half-maximal effect
In short: as §4

[13] = qHTS of pediatric cancer cell lines to identify multiple opportunities for drug repurposing: Primary screen for RD cells (AID 1347104); also: nearly all actives have a fitted effect of over 55% in size; also: potency is read from the fitted curve at half-maximal effect
In short: as §2

[14] = qHTS of pediatric cancer cell lines to identify multiple opportunities for drug repurposing: Primary screen for MG 63 (6-TG R) cells (AID 1347105); also: nearly all actives have a fitted effect of over 50% in size; also: potency is read from the fitted curve at half-maximal effect
In short: as §2

[15] = qHTS of pediatric cancer cell lines to identify multiple opportunities for drug repurposing: Primary screen for control Hh wild type fibroblast cells (AID 1347106);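 also: series mostly up to about 46 µM; a drop in luminescence marks cytotoxicity and a rise apparent proliferation; nearly all actives have a fitted effect of over 55% in size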
In short: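 Viability after 48 h compound treatment at 37C, 500-1,000 cells/well, read as ATP luminescence with CellTiter-Glo. Primary screens used 11-point (MIPE, 0.78 nM-46 µM) or 8-point (NPC, 0.59 nM-46 µM) final concentrations; follow-up screens used 11-point dilutions.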

[16] = qHTS of pediatric cancer cell lines to identify multiple opportunities for drug repurposing: Primary screen for A673 cells (AID 1347092); also: potency is read from the fitted curve at half-maximal effect; nearly all actives have a fitted effect of over 45% in size
In short: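 Cell viability of A673 measured by CellTiter-Glo ATP luminescence after 48 hours compound exposure. Dilution series spanned 0.78 nM to 46 µM (MIPE, 11-point) or 0.59 nM to 46 µM (NPC, 8-point); bortezomib 2.3 uM positive control.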

[17] = qHTS of pediatric cancer cell lines to identify multiple opportunities for drug repurposing: Primary screen for SK-N-SH cells (AID 1347098); also: nearly all actives have a fitted effect of over 65% in size; also: potency is read from the fitted curve at half-maximal effect
In short: as §4

[18] = qHTS of pediatric cancer cell lines to identify multiple opportunities for drug repurposing: Primary screen for NB1643 cells (AID 1347099); also: nearly all actives have a fitted effect of over 50% in size; also: potency is read from the fitted curve at half-maximal effect
In short: as §2

Structure (SMILES)	Potency [1]	Potency [2]	Potency [3]	Potency [4]	Potency [5]	Potency [6]	Potency [7]	Potency [8]	Potency [9]	Potency [10]	Potency [11]	Potency [12]	Potency [13]	Potency [14]	Potency [15]	Potency [16]	Potency [17]	Potency [18]
N#Cc1c(O)c2c(-c3ccc(-c4ccccc4O)cc3)csc2[nH]c1=O	inactive	inactive	inactive	inactive	inactive	inactive	inactive	inactive	inactive	inactive	inactive	inactive	inactive	inactive	inactive	–	–	–
COc1ccc(-c2cc3c(C)nc(N)nc3n(C3CCC(OCCO)CC3)c2=O)cn1 (stereo unspecified)	186 nM (active)	118 nM (active)	–	5.3 nM (active)	243 nM (active)	59 nM (active)	469 nM (active)	187 nM (active)	469 nM (active)	–	93.5 nM (active)	–	–	18.7 nM (active)	–	93.5 nM (active)	2410 nM (active)	166 nM (active)
CC(C)c1cnn2c(NCc3ccccc3)cc(N[C@@H](CO)[C@H](O)CO)nc12	1470 nM (active)	372 nM (active)	–	296 nM (active)	306 nM (active)	187 nM (active)	–	296 nM (active)	–	344 nM (active)	–	273 nM (active)	–	–	inactive	118 nM (active)	304 nM (active)	–
CCCn1c(=O)c2[nH]c(-c3cnn(Cc4cccc(C(F)(F)F)c4)c3)nc2n(CC)c1=O	inactive	inactive	–	–	–	–	inactive	–	inactive	–	inactive	–	inactive	–	–	–	inactive	inactive
CN[C@H]1CCc2cc(OC)c(OC)c(OC)c2-c2ccc(OC)c(=O)cc21	37 nM (active)	3.7 nM (active)	–	2.6 nM (active)	6.1 nM (active)	1 nM (active)	–	3.7 nM (active)	2.3 nM (active)	3.9 nM (active)	–	1.5 nM (active)	–	inactive	–	–	–	–
C=CC(=O)Nc1cc2c(Nc3ccc(F)c(Cl)c3)ncnc2cc1OCCCN1CCOCC1	inactive	18700 nM (active)	–	–	6850 nM (active)	18700 nM (active)	7430 nM (active)	5900 nM (active)	6620 nM (active)	21700 nM (active)	8330 nM (active)	7690 nM (active)	18700 nM (active)	23500 nM (active)	inactive	4690 nM (active)	2730 nM (active)	23500 nM (active)
CCNC(=O)Nc1ccc2ncc(Nc3ccc(C)cc3)nc2n1	1860 nM (active)	37.2 nM (active)	–	5.3 nM (active)	24300 nM (active)	18700 nM (active)	–	18700 nM (active)	935 nM (active)	–	–	24300 nM (active)	–	–	inactive	–	–	–
Cc1nc(N)ncc1-c1nc(N2CCOCC2)c2sc(C(C)(C)O)cc2n1	2340 nM (active)	935 nM (active)	–	46.9 nM (active)	6110 nM (active)	590 nM (active)	–	833 nM (active)	1320 nM (active)	–	1180 nM (active)	68.5 nM (active)	1480 nM (active)	296 nM (active)	–	–	1210 nM (active)	469 nM (active)
Nc1ccc(C(=O)c2cc3c(ccc4ccccc43)[nH]2)cc1	7390 nM (active)	–	2350 nM (active)	2090 nM (active)	7690 nM (active)	1660 nM (active)	inactive	2350 nM (active)	833 nM (active)	9680 nM (active)	inactive	10900 nM (active)	5900 nM (active)	–	inactive	2960 nM (active)	7640 nM (active)	16600 nM (active)
